The values that follow come from PubChem BioAssay AID686971 (National Center for Advancing Translational Sciences (NCATS), 2013).

Out of some 360,000 compounds screened, about 7,500 (2.1%) were called active. Entries that show only a call come without a potency. Another 8% or so got no clear call; they are omitted. This excerpt belongs to a sample that is enriched for actives. Values without a mark were called inactive. Calls follow the shape of the dose curve; as a rule, active = well fitted cell-killing curve with a large enough effect; inconclusive = small, poorly fitted or top-dose-only effect, or effect the other way, or another doubt; inactive = no such curve, though single readings can be large or run the other way.
Potency is read from the fitted curve at half-maximal effect.

This test can be described thus: qHTS for induction of synthetic lethality in tumor cells producing 2HG: qHTS for the HT-1080-IDH1KD cell line. The note with it: HT-1080 IDH1 knockdown viability, ATP luminescence, 48 h; series mostly up to 46.1 µM. In a few lines:
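Viability of IDH1-knockdown HT-1080 fibrosarcoma cells was assessed by CellTiter-Glo after 48 h at 37 °C with titrated compound; concentration-effect curves were classified by fit quality and response size.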
In the case of `CSc1ncccc1C(=O)N1CCCC(Nc2ccc(F)c(F)c2)C1` (stereo not given), the Potency entry is “inactive”. On the same count and under the same terms, next, `COc1ccccc1CNc1nc(Nc2ccccc2Cl)c2sccc2n1`: “inactive”. Same read-out and setting: next, `COC(=O)c1ccc(NCc2cc(O)ccc2O)cc1`: 20.6 µM (active); `Cc1cc(C(=O)N2CCCC2(C)C(=O)O)c(C)o1` (stereo not given): “inactive”. Same read-out and setting: in the case of `C/C(=N\NC(=S)NCc1ccccc1)c1ccc(Cl)cc1` it was “inactive”.

In the case of `COc1ccc(CN(C)C(=O)CC(c2ccccc2)c2ccccc2)cc1`, the Potency result was “inactive”. With `COc1ccc(/C=N/Nc2ncnc3sc4c(c23)CCCC4)cc1O`, the Potency is 20.6 µM (active). In the case of `COc1ccc(COC(=O)NC(C(=O)O)c2ccccc2)cc1` (stereo not given), the Potency entry was “inactive”. The same measure, in the same setting: in the case of `NS(=O)(=O)c1ccc(NC(=O)CSc2nnc3c(n2)[nH]c2ccccc23)cc1` it was “inactive”; in that of `CCCCc1ccc(S(=O)(=O)NC(=O)C2(C)CCN2C(=O)c2ccccc2)cc1` (stereo not given), “inactive”.

For `Cc1ccc(-c2c(N)nc3ncccn23)cc1`, the Potency result is “inactive”. Still for that read-out and setting: next, `Cc1ccc2nc(-c3ccncc3)cc(C(=O)Nc3ccc4c(c3)OCCO4)c2c1`: 9.2 µM (active); `CCOc1cc(/C=N/n2cnnc2)c(Br)cc1O`: “inactive”.

On to `O=C(NCc1cccnc1)c1cc(C2CCCN(C(=O)CCCc3ccccc3)C2)on1` (stereo not given), for which the Potency entry is “inactive”.

Regarding `Cc1nc(C(F)(F)F)ccc1C(=O)N1CCC1(C)C(=O)NS(=O)(=O)c1ccccc1Cl` (stereo not given), the Potency result was “inactive”. In the case of `Cc1ccc(C(=O)NC(C)C(c2cccs2)N2CCOCC2)cc1C` (stereo not given), the Potency result was “inactive”. Turning to `CCS(=O)(=O)Nc1ccc(C2=NN(C(C)=O)C(c3cccs3)C2)cc1` (stereo not given), the Potency was 16.4 µM (active).

As for `O=C(COc1cccc(Cl)c1)NCc1ccccc1`, the Potency entry was “inactive”. On the same count and under the same terms, next, `CN1CCn2cnc(C(=O)NCC(=O)OC(C)(C)C)c2C1=O`: “inactive”; `CC(C)c1ccc(NC(=O)[C@@H](NC(=O)N2CC(=O)Nc3ccccc32)C(C)C)cc1`: 13 µM (active); `CC(=O)Nc1cccc(-c2cc3nc(NCc4cccnc4)n(C)c(=O)c3s2)c1`: “inactive”. Still for that read-out and setting: in the case of `Cc1ccc(-c2nc(-c3ccncc3)no2)c(C)c1` it was “inactive”; in that of `COc1ccc(NC(=O)CCCOc2ccc(C(C)=O)cc2)cc1S(=O)(=O)N1CCCCC1`, “inactive”. The same measure, in the same setting: next, `OC(c1ccccc1)c1nc(/C=C/c2ccc(C(F)(F)F)cc2)cs1` (stereo not given): “inactive”. Consider `C/C(=N\NC(=O)c1cc(-c2ccc(O)cc2)nc2ccccc12)c1cccnc1`, for which the Potency result was “inactive”. Same read-out and setting: next, `COc1cc(NC(=O)C2=C(C)OCCS2)c(Cl)cc1C(=O)NCCCN1CCCC(C)C1` (stereo not given): “inactive”; `CCC(C(=O)OCC(=O)Nc1ccccc1-c1ccccc1)c1ccccc1` (stereo not given): “inactive”.

For the molecule `CCC(C(=O)OCC(=O)Nc1ccc(C(=O)Nc2ccc(OC)cc2)cc1)c1ccccc1` (stereo not given), the Potency was 25.9 µM (active). Same read-out and setting: next, `COc1ccc(Cn2c(=O)[nH]c3cc(C(=O)N4CCN(C(=O)c5ccco5)CC4)ccc3c2=O)cc1`: “inactive”; `Cc1csc(=O)n1CCC(=O)OCC(=O)Nc1ccc(N2CCOCC2)cc1`: “inactive”; `C[C@H]1CN([C@@H](C)CO)C(=O)CCCn2cc(nn2)CO[C@@H]1CN(C)S(=O)(=O)c1ccccc1C#N`: “inactive”.

Take `CCC(C)(C)c1ccc(OCC(=O)N(C)C)c(C(C)(C)CC)c1`: the Potency was 20.6 µM (active). `Cc1ccc(-c2cc(=O)c3ccc(F)cc3[nH]2)cc1`: the Potency result is “inactive”. The same measure, in the same setting: in the case of `CCOc1ccc(-c2cc(C(=O)N/N=C/c3ccc(O)cc3)c3ccccc3n2)cc1` it was 5.8 µM (active); in that of `CC(C)[C@H](NC(=O)N1CC(=O)Nc2ccccc21)C(=O)N[C@@H](Cc1c[nH]c2ccccc12)C(=O)O`, “inactive”.

Consider `COc1ccccc1CN1CCN(C(c2ccccc2)c2ccccc2)CC1`, for which the Potency result was “inactive”. As for `CCn1c(/C=C/c2ccc([N+](=O)[O-])o2)nc2ccccc2c1=O`, the Potency was 2.59 µM (active). Regarding `CCOC(=O)c1ccc(-c2ccc(C(=O)Nc3cccnc3)o2)cc1`, the Potency entry was “inactive”. On the same count and under the same terms, in the case of `Cc1cc(NC(=O)CCC(=O)N(c2cccc(F)c2)C(C(=O)NC2CCCC2)c2ccncc2)no1` (stereo not given) it was “inactive”; in that of `CCc1ccc(NC(=O)Cn2nnc(C(=O)NCc3ccc(OC)cc3)c2N)cc1`, “inactive”. On the same count and under the same terms, next, `OCCC#Cc1ccc(N2C(c3ccsc3)=Cc3ccc(F)cc3C2c2c[nH]c3ccccc23)cc1` (stereo not given): 25.9 µM (active). On the same count and under the same terms, next, `Cc1ccc(C)c(NC(=S)NNC(=O)c2csc(C)c2)c1`: “inactive”; `O=C(Nc1cc(F)ccc1F)c1ccc2c(=O)n3c(nc2c1)CCC3`: “inactive”; `COc1ccc(C(C(O)C(=O)c2c[nH]c3ccccc23)N2CCN(c3ccccc3)CC2)cc1` (stereo not given): “inactive”. For `Cc1ccc2nc(Nc3ccccc3O)nc(-c3ccccc3)c2c1`, the activity, negative = toxicity was -0.715% [at 9.24 µM].

On to `COc1ccc(C(C)C)cc1-c1ccc2nncn2c1`, for which the Potency entry is “inactive”.

Regarding `CCOc1cc(/C=C(\C#N)c2nc(-c3cccs3)c(NC(C)=O)s2)ccc1O`, the Potency is 2.91 µM (active). `CC1CN(C(=O)c2ccc([N+](=O)[O-])s2)CC(C)O1` (stereo not given): the Potency result is “inactive”. As for `COc1cccc(CNC(=O)[C@@H]2CCCN2C(=O)[C@@H]2CCCN2C(=O)c2ccccc2)c1`, the Potency entry is “inactive”.

For the molecule `Cc1ccccc1CN1C(=O)CSCC1(C)C(=O)Nc1c(C)cccc1C` (stereo not given), the Potency result was “inactive”. The same measure, in the same setting: in the case of `Cc1ccc(NC(=S)N(CCCN2CCCC2)Cc2cccn2Cc2ccc(Cl)cc2)cc1` it was 23.1 µM (active); in that of `O=c1cc(-c2ccccc2)[nH]c2cc(F)ccc12`, 4.11 µM (active).

Take `COc1cc(CNc2ncnc3c2ncn3[C@H]2CN(Cc3cccs3)C[C@@H](CO)O2)cc(OC)c1OC`: the Potency entry is “inactive”. Turning to `COc1cccc(/C=N/Nc2ncc(C(F)(F)F)cc2Cl)c1O`, the Potency is 9.2 µM (active).

For `Cc1[nH]c2ccccc2c1C(=O)CN1CCCC(C)C1` (stereo not given), the Potency entry is “inactive”. On the same count and under the same terms, next, `O=C(Nc1ccc2nc3n(c(=O)c2c1)CCCC3)c1ccc(Cl)nc1`: “inactive”. Same read-out and setting: in the case of `O=C1/C(=C\c2cccnc2)CN(Cc2ccccc2)C/C1=C\c1cccnc1` it was 1.84 µM (active); in that of `CN(c1ccccc1)S(=O)(=O)c1cc(C(=O)Nc2nc3ccccc3[nH]2)ccc1Cl`, “inactive”; in that of `CCCCCn1nnnc1C1c2ccccc2C(=O)N1Cc1ccco1` (stereo not given), “inactive”. Same read-out and setting: in the case of `CC(C)CNC(=O)C1(C)CCCN1C(=O)CSc1ccccc1` (stereo not given) it was “inactive”.

Turning to `COC(=O)C[C@H]1C[C@@H]2c3cc(N(C)C)ccc3O[C@@H]2[C@H](CO)O1`, the Potency result was “inactive”. The same measure, in the same setting: next, `COc1ccc(/C=C/C(=O)Nc2ccc(C34CC5CC(CC(O)(C5)C3)C4)cc2)cc1OC`: 2.59 µM (active); `Cc1nc2nc(CSc3nc4ccccc4s3)cc(=O)n2[nH]1`: “inactive”.

As to `Cc1ccc(S(=O)(=O)N2CCN(c3ncnc4ccccc34)CC2)cc1`, the Potency result is “inactive”. Same read-out and setting: in the case of `CC1CN(C(=O)c2cccc(NS(=O)(=O)c3ccc(Br)cc3)c2)CC(C)O1` (stereo not given) it was “inactive”; in that of `CCCC(=O)N1CCC1(C)C(=O)NCc1ccc(C(C)C)cc1` (stereo not given), “inactive”. Take `COc1ccccc1-c1n[nH]nc1C1=CC(=O)CC(C)(C)C1`: the Potency result was “inactive”. Still for that read-out and setting: next, `COc1ccc(C(CNC(=O)CSc2ccccc2)N2CCOCC2)cc1` (stereo not given): “inactive”. Still for that read-out and setting: in the case of `CC(C)N1C(=O)c2ccccc2NC(=O)C1C(=O)NCc1cccs1` (stereo not given) it was “inactive”; in that of `CNc1cc(-c2c(OC)cccc2OC)ncn1`, “inactive”; in that of `COc1ccccc1NC(=O)C(CC(=O)O)Cc1cc(C)cc(C)c1` (stereo not given), “inactive”. Same read-out and setting: in the case of `COC(=O)[C@]12CCCCC=C1N(Cc1ccco1)C(=O)[C@H](CC(=O)NCCCCc1ccccc1)C2` it was “inactive”.

As to `CSc1ncnc2c1ncn2CCCNCc1ccco1`, the Potency result is “inactive”. The same measure, in the same setting: next, `COc1cc(CCN=Cc2ccccc2O)c([N+](=O)[O-])cc1OC`: “inactive”.

For `CS(=O)(=O)Nc1cccc(C2=NN(C(=O)c3cccc(F)c3)C(c3cccs3)C2)c1` (stereo not given), the Potency result is “inactive”.

Consider `CCOc1ccc(Cl)cc1-c1cc(C(=O)NCc2cccs2)[nH]n1`, for which the Potency entry was “inactive”. Same read-out and setting: next, `CCc1nc2ccc(C(=O)N(C)Cc3ccco3)cn2c1N(C)C(=O)Cc1ccccc1`: “inactive”. Same read-out and setting: next, `c1ccc(C(c2ccccc2)N2CCN(Cc3nnnn3C3CCCCC3)CC2)cc1`: “inactive”; `CCc1nc2c(OCCOc3ccccc3)cccn2c1N(C)C(=O)c1ccccc1F`: “inactive”; `CCOC(=O)c1cc(C)nc(S(C)(=O)=O)c1C#N`: 20.6 µM (active). On the same count and under the same terms, next, `Cc1[nH]c2ccccc2c1C(=O)CSCC(=O)O`: “inactive”.

`CC(Sc1ccc(S(=O)(=O)N2CCN(C)CC2)cn1)C(=O)NC1CCCC(C)C1C` (stereo not given): the Potency entry was “inactive”.

Regarding `C[C@H](CO)N1C[C@H](C)[C@@H](CN(C)C(=O)C2CCCCC2)OCc2cnnn2CCCC1=O`, the Potency result was “inactive”. The same measure, in the same setting: next, `Cc1cc(C)c(-c2c(O)c3ccccc3n(C)c2=O)c(C)c1`: “inactive”; `O=C(/C=C/c1cn(-c2ccccc2)nc1-c1ccc2c(c1)OCCO2)NCCCN1CCOCC1`: 20.6 µM (active); `CC(C)C[C@H](NC(=O)N1CC(=O)Nc2ccccc21)C(=O)N[C@H](Cc1ccccc1)C(=O)O`: “inactive”. In the case of `COc1ccc(Nc2cc(=O)oc3ccccc23)cc1`, the Potency was 5.8 µM (active).

Consider `Nc1ncnc2c1ncn2[C@@H]1O[C@H](CNC(=O)[C@H](N)Cc2cccnc2)[C@@H](O)[C@H]1O`, for which the Potency result is “inactive”. On the same count and under the same terms, next, `COC(=O)[C@@]1(Cc2ccc(F)cc2)[C@H]2c3cc(C(=O)N(C)C)n(CCc4c[nH]c5ccc(OC)cc45)c3C[C@H]2CN1C(=O)c1ccccc1`: “inactive”; `COC(=O)C1=C(Nc2ccc(OC)cc2)C=C(C)C(C(=O)OC)C1c1ccc(C)cc1` (stereo not given): “inactive”; `CC(=O)c1cccc(NC(=S)N2CCCC2)c1`: “inactive”. Still for that read-out and setting: next, `CSc1nc(-c2ccccc2)nc(C(Cl)Cl)n1`: 18.4 µM (active); `Cc1nc(N2CCOCC2)sc1C(=O)NN`: “inactive”; `CC1(C)CC(=O)C=C(c2ccc(COC(=O)c3cc(F)cc(F)c3)cc2)C1=O`: “inactive”. Same read-out and setting: in the case of `CCc1nnc(NC(=O)c2ccco2)s1` it was “inactive”. For `CCc1nc2c(OCCOc3ccccc3)cccn2c1N(C=O)Cc1ccc(OC)cc1`, the Potency result is “inactive”. In the case of `COc1ccc(-n2c(-c3ccc(Cl)cc3)n[nH]c2=S)c(OC)c1`, the Potency entry is “inactive”.

In the case of `CC(C)CC1C(=O)N(Cc2cn(Cc3ccco3)nn2)CCS(=O)(=O)N1Cc1ccc(-c2ccc(Cl)c(Cl)c2)cc1` (stereo not given), the Potency was 18.4 µM (active).

As to `COc1ccc(-n2cc(CNC3CCOCC3)c(-c3cccc(F)c3)n2)cc1`, the Potency is 18.4 µM (active). As for `CCc1nc2c(OCc3ccc(C(=O)OC)cc3)cccn2c1N(C)C(=O)C(C)C`, the Potency entry was “inactive”.
